Compound activity deposited in PubChem by National Center for Advancing Translational Sciences (NCATS).
TSHR antag = human thyrotropin receptor antagonism | TSHR-expressing cells, TSH-stimulated cAMP HTRF, 2 h; active compounds read low | activity change, negative = inhibition, % at 11.5 µM | hit rate 0.2% among 330,000 | AID 504810;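 active means activity change below a set negative limit, meaning inhibition stronger than a set level, cut at about -70% in these data; inconclusive means activity change between two set negative limits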; further: on the % scale 0 is the no-effect control and ±100 the full control effect
Target sequence (P16473 whole entry, looked up): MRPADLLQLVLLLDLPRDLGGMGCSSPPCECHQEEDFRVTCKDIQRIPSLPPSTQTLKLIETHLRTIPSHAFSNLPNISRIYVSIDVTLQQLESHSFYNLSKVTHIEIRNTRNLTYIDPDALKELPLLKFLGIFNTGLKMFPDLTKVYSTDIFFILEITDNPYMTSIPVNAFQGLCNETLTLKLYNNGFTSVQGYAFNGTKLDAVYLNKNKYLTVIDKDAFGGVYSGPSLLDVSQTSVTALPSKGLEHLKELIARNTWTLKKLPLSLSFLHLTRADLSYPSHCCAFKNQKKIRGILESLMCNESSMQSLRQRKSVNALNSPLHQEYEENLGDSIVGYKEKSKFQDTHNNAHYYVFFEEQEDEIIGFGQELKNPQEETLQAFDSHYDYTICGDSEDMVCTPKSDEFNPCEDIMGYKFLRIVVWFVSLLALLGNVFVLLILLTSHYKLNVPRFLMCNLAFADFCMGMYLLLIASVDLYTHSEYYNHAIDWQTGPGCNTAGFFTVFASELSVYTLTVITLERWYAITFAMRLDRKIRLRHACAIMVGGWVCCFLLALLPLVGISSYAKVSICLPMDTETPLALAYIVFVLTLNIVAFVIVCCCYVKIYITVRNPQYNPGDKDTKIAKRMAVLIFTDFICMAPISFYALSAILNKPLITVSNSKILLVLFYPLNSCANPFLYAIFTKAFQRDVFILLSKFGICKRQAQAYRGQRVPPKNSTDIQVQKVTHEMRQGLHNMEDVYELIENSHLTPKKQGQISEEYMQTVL
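Freshly harvested TSHR cells receive pin-tooled compound, then EC80 TSH at 4nM final. After 2 hours at 37 deg C, antibody in lysis buffer and cAMP-d2 are added; 30 minutes at ambient temperature precede the HTRF read.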
GLS inh = glutaminase GLS (human) inhibition | Potency, µM (titrated, usually from 45.5 µM), without a hit: top-dose activity change, negative = inhibition, most hits filed as inhibitors | hit rate 0.21% among 410,000 | GLS enzymatic activity, qHTS titration | AID 624170; further: potency means the concentration at half of the fitted maximal effect; on the % scale 0 is the no-effect control and ±100 the full control effect
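Coupled fluorescence readout: glutamate oxidase/HRP/Amplex Red detect glutamate formed by hKGA from L-glutamine (1 mM solution added). Buffer 45 mM KH2PO4 pH 8.2, 0.02% Tween-20; reads at t0 and 30 min RT.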
N370S GC mod = N370S glucocerebrosidase modulation, Gaucher chaperone candidate; P04062; N370S GC spleen homogenate, 4MU-glucoside fluorescence; Potency, µM (highest dose often 59.4 µM), for inactives: at the highest dose activity change, negative = inhibition, most hits filed as inhibitors; hit rate 0.092% among 330,000; AID 2101;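 further: potency means the concentration at half of the fitted maximal effect; 0% = full enzyme activity and -100% = no enzyme basal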
TCR activator = activators of T cell receptors; primary human leukocytes, anti-CD3, IL-2 HTRF, 48 h; 330,000 tested, under 10 active; Potency, µM (series often up to 9.22 µM), for the others: at the highest dose activation of IL-2 secretion, usual class: activators; AID 504894; further: % of control where 0% means no effect
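Readout: HTRF IL-2, Eu-cryptate/d2 antibody pair, 320nm excitation, 665nm emission. Stimulus: a-CD3 beads, no co-stimulation. Cells: primary human leukocytes. Exposure: 48 hr with compound.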
BRCA1 expr up = BRCA1 expression activation; MCF7-BRCA1-FFLuc reporter, luminescence, 48 h; response scale: scaled: vehicle 0%, 10 µM genistein 100%; Potency, µM (series often up to 46.1 µM), inactives show at the highest dose activation, hits mostly activators; hit rate 1.1% among 380,000; further: potency means the concentration at half of the fitted maximal effect; nearly all actives have a fitted effect of over 80% in size
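MCF7-BRCA1-FFLuc, 2000 cells/well; 2 h attach, 37 °C/5% CO2; compound 48 h; luciferase substrate 15 min; luminescence end-point. Norm. to genistein 10 microM max activation and DMSO; concentration-response curves fitted.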
p53 reactivator = mutant p53 re-activation in reporter cells; H1299 p53-A138V BP100-luciferase reporter, luminescence, 24 h; Potency, µM (top dose mostly 92.2 µM), for inactives: at the top dose activity change, positive = activation, usual class: activators; hit rate 0.063% among 320,000; further: potency means the concentration at half of the fitted maximal effect; % of control where 0% means no effect; nearly all actives have a fitted effect of over 45% in size
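p53-null H1299 cells stably carrying temperature-sensitive p53-A138V and a BP100-luciferase reporter were pinned with compounds (4-point, 1:5 series) and held 24 hrs at 37 deg C. Luminescence was read 10 min after detection reagent.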
The depositor's hits bear a star; u = inconclusive; x = no result shown; ! = not active in a repeat; [ ] = dose if it differs, or a comment. This is a sample that favours compounds with a hit; in the whole collection about 1.4% have one here. Unless noted, the call rests on the fitted dose curve; in most records, active means well fitted curve in the direction sought with a large enough effect; inconclusive means small, poorly fitted or top-dose-only effect, or another doubt; inactive means no such curve, though single readings can be large; an effect the other way counts as inactive or inconclusive.

SMILES	TSHR antag	GLS inh	N370S GC mod	TCR activator	BRCA1 expr up	p53 reactivator
Cc1c(NC(=O)Nc2c(Cl)cccc2Cl)c(=O)n(-c2ccccc2)n1C	19.0	-1.1%	0.4%	7.3%	-15.1%	-4.9%
CCN(CC)c1ccc2nc3ccccc3[n+](CC)c2c1	-140.3*	-18.4%	-29.6%	52.9%	-89.5%	-93.7%
COc1cccc2cc(-c3ccccc3)c(=O)oc12	-14.4	6.1%	8.1%	-0.2%	2.51µM*	1.9%
Cc1ccc2oc(C(=O)N(Cc3ccccc3F)C3CCS(=O)(=O)C3)c(C)c2c1 (stereo not drawn)	x	3.0%	x	x	x	x
Cc1[nH]n(C(N)=S)c(=O)c1N=Nc1ccc(Br)cc1	-8.0	5.8%	-13.5%	3.0%	4.47µM*	u
Nc1cc(=O)[nH]c(=S)[nH]1	x	x	x	x	12.2%	x
Cc1nc2n(c(=O)c1CCN1CCC(c3noc4cc(F)ccc34)CC1)CCC[C@@H]2O	x	-2.6%	x	x	1.7%	x
C/C(=N/Nc1cc(-c2ccccc2)nc(-c2ccccc2)n1)c1ccc(O)cc1	90.2	13.2%	-4.8%	-2.1%[46.1 µM]	-84.9%	-4.1%
COc1ccc2[nH]c3c(=O)n(Cc4ccc(C(=O)N5CCC(C(N)=O)CC5)cc4)c(=S)[nH]c3c2c1	2.0	22.4µM*	-2.5%	-5.5%	-2.2%	7.5%
O=C1CCCC2=C1Sc1ccccc1N2	-19.4	12.6µM*	2.5%	-0.9%	-12.2%	0.8%
Cc1nc2cc(-c3ccc(Br)cc3)[nH]n2c(=O)c1Cl	-12.6	7.4%	-10.4%	1.3%	4.47µM*	10.3%
Cc1csc(SCc2nnc(-c3ccc(Cl)cc3)o2)n1	-5.7	8.1%	6.7%	-0.3%	7.08µM*	u
NC1C(N)C(N)C1N (stereo not drawn)	x	x	x	x	21.4%	x
N/C(=N\OC(=O)/C=C/c1ccccc1Cl)c1ccccn1	1.7	-3.9%	4.0%	-37.7%	-18.3%	25.7%
COc1ccc(S(=O)(=O)Nc2ccc(-c3cn4ccsc4n3)cc2)cc1C	x	3.6%	x	x	0.1%	x
O=[N+]([O-])c1cccc(/C=N\N2CCN(Cc3ccccc3Cl)CC2)c1	-22.0	-2.8%	-10.7%	6.5%[46.1 µM]	38.7%	18.4%
COc1ccc(/C(N)=N/OC(=O)C2CCCCC2)cc1OC	-4.4	5.6%	4.6%	3.6%	2.82µM*	-5.4%
COc1ccc(-c2noc(-c3cccnc3)n2)cc1OC	0.5	9.5%	-1.5%	2.5%	7.94µM*	14.6%
CCOC(=O)C1(Cc2ccccc2)CCCN(C(=O)COc2ccccc2OC)C1 (stereo not drawn)	x	-5.0%	x	x	10µM*	x
O=C(OC(c1ccccc1)c1nccc2ccccc12)c1cccc([N+](=O)[O-])c1 (stereo not drawn)	-10.1	-7.2%	u	0.7%[46.1 µM]	7.08µM*	u
Cc1cc(C)n2nc(SCC(=O)N3CCc4ccccc43)nc2n1	18.1	0.3%	9.6%	-0.7%[46.1 µM]	0.7%	0.7%
Cc1ccc2nc(CO)[nH]c2c1	x	x	x	x	4.9%	x
CCN(CCn1cccn1)C(=O)c1cc(COc2cc(C)ccc2C)on1	6.2	8.7%	-6.5%	-2.8%	12.6µM*	u
Cc1cc(C)nc(N/C=C(\C#N)C(=O)c2cccc(CSc3ccccc3)c2)n1	x	x	x	x	83.1%	x
O=C1CCC[C@H]2OC12[C@@H](O)CCc1ccccc1 (stereo partly drawn)	x	x	3.2%[12.8 µM]	x	x	x
SMILES	TSHR antag	GLS inh	N370S GC mod	TCR activator	BRCA1 expr up	p53 reactivator
Cc1occc1C(=O)NNC(=O)c1ccccc1Br	3.7	-2.0%	-9.4%	0.5%[46.1 µM]	20.5%	24.3%
O=C1NC(=O)C(Cc2ccc(OCCN3COc4ccccc4C3=O)cc2)S1 (stereo not drawn)	x	x	8.2%	x	x	x
CC1CCN(C(=O)Nc2ccc3nc(-c4ccco4)c(-c4ccco4)nc3c2)CC1	x	x	x	x	16.3%	x
Cc1cc(C)c(OCCCn2ccnc2)c(C)c1	-17.5	-1.4%	3.3%	-5.2%	-14.3%	x
O=c1cc(-c2ccccc2O)oc2c1ccc1ccccc12	x	x	-9.1%	x	x	x
COc1cccc(C2Nc3ccc4ccccc4c3C3=C2C(=O)CC(C)(C)C3)c1OCC(=O)O (stereo not drawn)	19.1	12.6µM*	u	-11.9%	-13.5%	1.0%
Cc1ccccc1N=C1NN=C(c2ccccc2F)CS1	-10.8	6.7%	-15.9%	-1.5%[46.1 µM]	1.3%	12.6µM*
CC(=O)N[C@H]1[C@H](O[C@@H]2c3ccc(c(Cl)c3)Oc3cc4cc(c3O[C@@H]3O[C@H](CO)[C@@H](O)[C@H](O)C3C)Oc3ccc(cc3Cl)C[C@H]3NC(=O)[C@@H](N)c5ccc(O)c(c5)Oc5cc(O)cc(c5)[C@H](NC3=O)C(=O)N[C@H]4C(=O)N[C@H]3C(=O)N[C@@H]2C(=O)N[C@@H](C(=O)O)c2cc(O)cc(O[C@H]4O[C@H](CO)[C@@H](O)C(O)[C@@H]4O)c2-c2cc3ccc2O)O[C@H](CO)[C@@H](O)[C@@H]1O (stereo partly drawn)	x	15.8µM*	x	x	x	x
CCCN1CNc2c(c(=O)[nH]c(=S)n2CCc2cc(OC)ccc2OC)C1	x	x	x	x	-5.5%	x
COc1cc(/C=C/c2cc(C(=O)O)c3ccccc3n2)ccc1OC(F)F	-14.7	u	-11.1%	-6.6%	2.51µM*	3.1%
CC(=O)c1sc(NC(=O)c2ccccc2C)nc1C	-1.7	0.4%	-8.6%	5.4%	12.6µM*	3.1%
O=c1oc(-c2ccccc2)nc2sc3c(c12)CCCC3	-1.7	3.3%	19.7%	-3.0%	-40.1%	u
Cc1ccc(CNC(=O)c2oc3ccc(S(=O)(=O)N4CCC(C)CC4)cc3c2C)cc1	x	1.0%	x	x	x	x
Cc1ccccc1NC(=O)N1CCCC(c2nc(-c3ccc(C(C)C)cc3)no2)C1 (stereo not drawn)	-4.4	-18.0%	18.0%	1.0%	-39.5%	44.7µM*
O=C(NCCc1c[nH]c2ccccc12)C(=O)Nc1ccccc1	-3.2	3.2%	3.2%	2.5%	11.2µM*	u
COc1ccc(Nc2nc(-c3ccccc3F)nc3ccccc23)cc1OC	-9.9	8.5%	2.51µM*	6.2%	-1.5%	-9.2%
CC(=O)Nc1ccc(/C=C/c2nc3ccccc3s2)cc1	x	x	x	x	9.9%	x
